Drawing on PubChem BioAssay, this text covers fold change permeability for 23 compounds.

Molecules are shown by their SMILES. Values without a mark were called inactive. Activity calls are given as the source filed them. Rule as the data show it: active = fold change permeability below about 0.7 or above about 1.3; inactive = in between.

This assay can be described thus: modulators of brain endothelial barrier permeability, primary screen, cell-based, FITC-avidin fluorescence, HTS (AID 1963498). Also: test concentration not given here. To be noted: actives lie on both sides.
As to `Cc1cc2nc(NCCCO)n(CC(=O)c3cc(C(C)(C)C)c(O)c(C(C)(C)C)c3)c2cc1C`, the fold change permeability is 1.1. In the case of `CC(=O)OCC1=C(C(=O)O)N2C(=O)[C@@H](NC(=O)Cc3cccs3)[C@H]2SC1` it was 0.8. Consider `C[C@]12C=CC(=O)C=C1CC[C@@H]1C2=CC[C@]2(C)[C@@H](C(=O)CN3CCN(c4cc(N5CCCC5)nc(N5CCCC5)n4)CC3)CC[C@@H]12`, for which the fold change permeability was 1.4 (active). Regarding `COc1ccc2c(c1)CC[C@@H]1[C@@H]2CC[C@]2(C)[C@@H](NCCCCCCN3C(=O)CCC3=O)CC[C@@H]12`, the fold change permeability was 2.2 (active). Regarding `CN(C)c1ccc(NCc2ccccn2)cc1`, the fold change permeability was 1.5 (active). In the case of `O=C(O)CN(CCOCCOCCN(CC(=O)O)CC(=O)O)CC(=O)O` it was 0.8. In the case of `O=C(Cc1ccccc1)Nc1nnc(CCSCCc2nnc(NC(=O)Cc3ccccc3)s2)s1` it was 1.5 (active). Regarding `N=C1CCCN1Cc1[nH]c(=O)[nH]c(=O)c1Cl`, the fold change permeability is 1.6 (active). Take `CC(CN(C)C)CN1c2ccccc2CCc2ccccc21` (stereo not drawn): the fold change permeability was 1.4 (active). In the case of `C[C@@H](O[C@H]1OCCN(Cc2nn(P(=O)(O)O)c(=O)[nH]2)[C@H]1c1ccc(F)cc1)c1cc(C(F)(F)F)cc(C(F)(F)F)c1` it was 1.4 (active); in that of `Cc1ccc(S(=O)(=O)N[C@@H](Cc2ccccc2)C(=O)CCl)cc1`, 1.8 (active).

Consider `CN1C2CCC1CC(OC(=O)c1c[nH]c3ccccc13)C2` (stereo not drawn), for which the fold change permeability is 1.6 (active).

In the case of `COc1ccc(-n2c(SCc3nc(-c4ccc(C)cc4)no3)nnc2-c2ccncc2)cc1`, the fold change permeability was 0.8. `COc1ccc(Br)cc1S(=O)(=O)NC(=O)/C=C/c1ccccc1Cc1ccc2ccccc2c1`: the fold change permeability was 1.1. For the compound `NNC(=O)CSc1nc2scc(-c3ccccc3)c2c(=O)n1-c1ccccc1`, the fold change permeability was 1.2. In the case of `CCCCOc1ccc(CC/C=C2\SC(=O)N(CCN)C2=O)cc1`, the fold change permeability is 1.6 (active).

As for `O=P(O)(O)C(O)(Cn1ccnc1)P(=O)(O)O`, the fold change permeability was 0.8. For `N=C(N)SCCc1cnc[nH]1`, the fold change permeability is 0.7 (active).

As for `CCCC(C(=O)OCCN(CC)CC)(c1ccccc1)c1ccccc1`, the fold change permeability was 1.2. Turning to `C[n+]1ccccc1CC(=O)c1ccc(Br)cc1`, the fold change permeability was 0.9. Under `O=c1cc(-c2ccc([N+](=O)[O-])cc2)nc2c(-c3ccc(Cl)cc3)c(Cc3ccccc3)[nH]n12` stands 1.2. Under `O=C(O)c1cc([N+](=O)[O-])ccc1NCCCc1ccccc1` stands 1. For `NC(=O)c1ccccc1`, the fold change permeability was 1.2.
